From the supplement of paper PMC11732987, “Enantioselective OTUD7B fragment discovery through chemoproteomics screening and high-throughput optimisation” (Communications Chemistry, 2025)

Legend:
Experiment in all cases: log2 ratio of Biotin-Ahx-Ub-VS probe labelling (fragment/DMSO); higher = less target engagement (more negative = stronger competition), active = hit call of the paper (q ≤ 0.05, log2 ratio ≤ -1)
Details in all cases: compound concentration: 200 uM; treatment time: 3 h
ALG13 = target: T1, ALG13 (UniProt Q9NP73)
T1 sequence (whole entry): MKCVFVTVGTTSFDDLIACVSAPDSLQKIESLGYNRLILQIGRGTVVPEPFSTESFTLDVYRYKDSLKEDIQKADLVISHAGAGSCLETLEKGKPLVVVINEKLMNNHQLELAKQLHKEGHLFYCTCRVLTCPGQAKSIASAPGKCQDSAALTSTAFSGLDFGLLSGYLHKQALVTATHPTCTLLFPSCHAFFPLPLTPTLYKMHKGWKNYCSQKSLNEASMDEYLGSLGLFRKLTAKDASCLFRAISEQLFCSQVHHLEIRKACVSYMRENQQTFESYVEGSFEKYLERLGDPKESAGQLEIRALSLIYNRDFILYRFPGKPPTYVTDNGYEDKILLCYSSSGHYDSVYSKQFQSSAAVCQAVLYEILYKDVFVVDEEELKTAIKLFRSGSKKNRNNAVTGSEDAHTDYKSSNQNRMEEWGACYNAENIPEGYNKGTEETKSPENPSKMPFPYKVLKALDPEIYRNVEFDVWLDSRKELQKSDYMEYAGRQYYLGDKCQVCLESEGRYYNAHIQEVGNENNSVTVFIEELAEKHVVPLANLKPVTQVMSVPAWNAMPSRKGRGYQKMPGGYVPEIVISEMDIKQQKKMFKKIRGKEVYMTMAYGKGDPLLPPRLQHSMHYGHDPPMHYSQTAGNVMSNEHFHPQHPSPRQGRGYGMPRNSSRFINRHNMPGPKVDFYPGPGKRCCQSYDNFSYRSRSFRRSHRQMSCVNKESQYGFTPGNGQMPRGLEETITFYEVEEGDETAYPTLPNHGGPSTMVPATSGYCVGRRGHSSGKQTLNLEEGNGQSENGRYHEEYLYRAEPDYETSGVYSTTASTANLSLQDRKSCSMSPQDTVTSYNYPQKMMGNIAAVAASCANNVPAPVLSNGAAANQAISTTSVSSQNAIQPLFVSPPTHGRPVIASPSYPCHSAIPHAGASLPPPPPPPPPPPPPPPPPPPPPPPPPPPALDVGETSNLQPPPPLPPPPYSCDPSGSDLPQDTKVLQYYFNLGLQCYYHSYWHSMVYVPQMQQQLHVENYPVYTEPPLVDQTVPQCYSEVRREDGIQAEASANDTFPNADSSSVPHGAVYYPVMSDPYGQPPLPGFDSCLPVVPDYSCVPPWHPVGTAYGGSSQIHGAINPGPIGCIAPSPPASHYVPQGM
Procedure, shortened: (§1)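 Fragment (200 µM) or vehicle was incubated for 3 h with triplicate HEK293T lysate samples of 495 µg, which were then treated with Biotin-Ahx-Ub-VS at 0.5 µM final for 1 h. Labelled DUBs were enriched on NeutrAvidin, digested with LysC and trypsin, and analysed by diaPASEF LC-MS/MS. Values are average log2 fragment/vehicle ratios from an unpaired t-test on global-median-normalised Spectronaut label-free quantities, using proteins with ≥2 unique peptides.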

ATXN3 = ATXN3 (UniProt P54252)
Procedure, shortened: as §1

BAP1 = target: T2, BAP1 (UniProt Q92560)
T2 sequence (whole entry): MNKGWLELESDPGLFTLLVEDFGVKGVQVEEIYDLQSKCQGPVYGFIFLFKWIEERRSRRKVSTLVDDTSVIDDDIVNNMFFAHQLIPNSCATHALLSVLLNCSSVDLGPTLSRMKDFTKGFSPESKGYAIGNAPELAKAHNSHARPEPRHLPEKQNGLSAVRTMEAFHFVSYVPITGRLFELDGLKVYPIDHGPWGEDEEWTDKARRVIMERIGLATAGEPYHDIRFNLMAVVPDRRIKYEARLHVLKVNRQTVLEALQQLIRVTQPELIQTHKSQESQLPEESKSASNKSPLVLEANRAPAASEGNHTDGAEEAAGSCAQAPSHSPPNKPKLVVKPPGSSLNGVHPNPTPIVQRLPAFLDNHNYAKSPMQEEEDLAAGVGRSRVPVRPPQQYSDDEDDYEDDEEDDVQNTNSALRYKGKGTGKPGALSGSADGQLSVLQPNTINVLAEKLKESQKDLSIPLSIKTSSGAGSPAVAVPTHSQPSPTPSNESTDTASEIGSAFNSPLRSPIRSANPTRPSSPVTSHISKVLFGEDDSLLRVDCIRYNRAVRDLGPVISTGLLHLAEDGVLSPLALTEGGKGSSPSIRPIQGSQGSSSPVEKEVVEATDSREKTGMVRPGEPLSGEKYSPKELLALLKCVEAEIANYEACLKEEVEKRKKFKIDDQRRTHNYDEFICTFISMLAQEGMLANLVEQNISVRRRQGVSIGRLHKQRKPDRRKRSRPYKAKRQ
Procedure, shortened: as §1

EIF3F = EIF3F (UniProt O00303)
Procedure, shortened: as §1

EIF3H = EIF3H (UniProt O15372)
Procedure, shortened: as §1

FAM105A = target: T3, FAM105A (UniProt Q9NUU6)
T3 sequence (whole entry): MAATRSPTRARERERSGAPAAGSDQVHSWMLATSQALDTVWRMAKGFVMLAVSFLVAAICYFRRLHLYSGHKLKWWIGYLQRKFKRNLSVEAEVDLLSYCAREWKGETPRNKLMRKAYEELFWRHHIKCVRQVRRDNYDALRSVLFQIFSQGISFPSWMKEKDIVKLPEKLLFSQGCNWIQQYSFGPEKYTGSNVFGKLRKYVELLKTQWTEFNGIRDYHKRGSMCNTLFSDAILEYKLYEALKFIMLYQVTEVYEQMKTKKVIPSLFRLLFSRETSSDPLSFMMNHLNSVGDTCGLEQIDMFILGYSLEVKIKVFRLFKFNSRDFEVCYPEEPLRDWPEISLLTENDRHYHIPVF
Procedure, shortened: as §1

OTUB1 = OTUB1 (UniProt Q96FW1)
Procedure, shortened: as §1

OTUD4 = target: T4, OTUD4 (UniProt Q01804)
T4 sequence (whole entry): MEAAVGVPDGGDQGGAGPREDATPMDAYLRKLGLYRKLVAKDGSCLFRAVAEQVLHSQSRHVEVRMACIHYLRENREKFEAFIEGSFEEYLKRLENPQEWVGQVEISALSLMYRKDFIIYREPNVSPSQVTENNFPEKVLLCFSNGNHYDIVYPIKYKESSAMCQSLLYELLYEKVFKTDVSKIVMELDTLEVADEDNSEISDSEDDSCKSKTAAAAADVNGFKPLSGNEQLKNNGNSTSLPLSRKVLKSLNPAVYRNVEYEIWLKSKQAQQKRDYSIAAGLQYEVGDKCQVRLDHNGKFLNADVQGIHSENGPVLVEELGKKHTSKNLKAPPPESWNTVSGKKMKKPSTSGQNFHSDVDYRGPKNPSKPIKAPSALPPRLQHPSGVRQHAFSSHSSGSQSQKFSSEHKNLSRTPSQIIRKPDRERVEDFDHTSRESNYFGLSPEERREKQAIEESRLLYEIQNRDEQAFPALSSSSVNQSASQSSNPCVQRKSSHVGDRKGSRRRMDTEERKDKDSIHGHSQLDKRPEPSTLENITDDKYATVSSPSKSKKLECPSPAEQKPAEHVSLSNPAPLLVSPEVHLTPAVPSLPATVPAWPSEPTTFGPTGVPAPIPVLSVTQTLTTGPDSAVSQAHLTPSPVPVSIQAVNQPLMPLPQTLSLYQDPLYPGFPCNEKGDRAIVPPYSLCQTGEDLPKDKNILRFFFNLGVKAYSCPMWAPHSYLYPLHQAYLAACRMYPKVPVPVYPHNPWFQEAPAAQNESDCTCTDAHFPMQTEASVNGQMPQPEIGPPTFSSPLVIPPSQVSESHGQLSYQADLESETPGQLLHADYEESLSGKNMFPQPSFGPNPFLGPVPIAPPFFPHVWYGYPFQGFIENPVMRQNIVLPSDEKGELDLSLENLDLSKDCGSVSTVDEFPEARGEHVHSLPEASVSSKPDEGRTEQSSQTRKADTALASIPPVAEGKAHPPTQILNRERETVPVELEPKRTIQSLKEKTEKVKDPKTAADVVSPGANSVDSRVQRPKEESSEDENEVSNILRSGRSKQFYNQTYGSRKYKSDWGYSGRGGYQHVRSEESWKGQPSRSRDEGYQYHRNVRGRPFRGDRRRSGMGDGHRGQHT
Procedure, shortened: as §1

OTUD5 = target: T5, OTUD5 (UniProt Q96G74)
T5 sequence (whole entry): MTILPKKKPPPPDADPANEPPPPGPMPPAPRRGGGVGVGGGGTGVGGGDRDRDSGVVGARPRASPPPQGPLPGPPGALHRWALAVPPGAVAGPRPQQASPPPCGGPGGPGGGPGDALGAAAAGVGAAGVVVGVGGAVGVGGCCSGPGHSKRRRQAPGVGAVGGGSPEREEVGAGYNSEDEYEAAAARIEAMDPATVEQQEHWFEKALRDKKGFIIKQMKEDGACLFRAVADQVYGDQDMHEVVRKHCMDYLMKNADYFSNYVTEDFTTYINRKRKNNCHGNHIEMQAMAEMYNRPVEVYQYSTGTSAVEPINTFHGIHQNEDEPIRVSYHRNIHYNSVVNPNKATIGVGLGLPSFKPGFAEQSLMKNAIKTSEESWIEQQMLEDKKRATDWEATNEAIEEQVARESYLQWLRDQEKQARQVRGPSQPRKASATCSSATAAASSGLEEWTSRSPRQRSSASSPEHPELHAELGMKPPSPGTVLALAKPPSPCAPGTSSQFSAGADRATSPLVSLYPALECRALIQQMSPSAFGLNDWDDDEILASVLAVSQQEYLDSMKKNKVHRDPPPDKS
Procedure, shortened: as §1

Measured: log2 ratio of Biotin-Ahx-Ub-VS probe labelling

EIF3H, sequence (O15372 whole entry): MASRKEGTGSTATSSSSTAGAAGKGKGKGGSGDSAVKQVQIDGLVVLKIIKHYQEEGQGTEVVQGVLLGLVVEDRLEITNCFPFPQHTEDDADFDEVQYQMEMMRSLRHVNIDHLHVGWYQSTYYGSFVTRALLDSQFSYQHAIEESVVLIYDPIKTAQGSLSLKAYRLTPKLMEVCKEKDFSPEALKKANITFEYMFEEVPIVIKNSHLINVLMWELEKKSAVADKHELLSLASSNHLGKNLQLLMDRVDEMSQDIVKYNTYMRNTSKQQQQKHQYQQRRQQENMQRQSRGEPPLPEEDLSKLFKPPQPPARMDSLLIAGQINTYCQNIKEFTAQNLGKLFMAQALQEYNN
OTUB1, sequence (Q96FW1 whole entry): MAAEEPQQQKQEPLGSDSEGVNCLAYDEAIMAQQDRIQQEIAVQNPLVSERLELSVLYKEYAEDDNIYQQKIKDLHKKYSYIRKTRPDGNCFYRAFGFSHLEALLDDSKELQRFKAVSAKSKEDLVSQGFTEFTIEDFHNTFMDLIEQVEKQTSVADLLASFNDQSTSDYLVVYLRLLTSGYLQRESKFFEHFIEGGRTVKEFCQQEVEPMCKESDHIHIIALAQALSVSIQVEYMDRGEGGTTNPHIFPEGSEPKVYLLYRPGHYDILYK
ATXN3, sequence (P54252 whole entry): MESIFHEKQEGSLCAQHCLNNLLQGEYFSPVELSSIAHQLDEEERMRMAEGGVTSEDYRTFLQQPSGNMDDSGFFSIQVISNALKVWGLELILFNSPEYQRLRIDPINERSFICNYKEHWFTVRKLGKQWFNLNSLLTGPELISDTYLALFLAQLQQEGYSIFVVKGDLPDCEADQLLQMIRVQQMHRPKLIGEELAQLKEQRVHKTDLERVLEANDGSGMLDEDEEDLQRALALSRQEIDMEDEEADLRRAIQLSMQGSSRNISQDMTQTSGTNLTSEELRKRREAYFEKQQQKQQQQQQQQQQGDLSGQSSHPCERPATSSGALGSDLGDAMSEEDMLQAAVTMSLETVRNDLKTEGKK
EIF3F, sequence (O00303 whole entry): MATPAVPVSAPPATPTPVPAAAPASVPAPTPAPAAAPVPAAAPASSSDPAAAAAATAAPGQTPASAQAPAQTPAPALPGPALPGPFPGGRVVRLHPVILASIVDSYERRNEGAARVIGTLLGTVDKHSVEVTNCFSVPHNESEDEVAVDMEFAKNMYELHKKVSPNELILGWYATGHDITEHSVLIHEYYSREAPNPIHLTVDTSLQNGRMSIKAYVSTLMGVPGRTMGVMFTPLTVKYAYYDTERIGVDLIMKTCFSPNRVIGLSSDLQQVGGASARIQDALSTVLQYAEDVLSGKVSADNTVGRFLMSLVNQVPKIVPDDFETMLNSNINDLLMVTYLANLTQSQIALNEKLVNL

CN1C(=O)c2ccc(NC(=O)CCl)cc2C1=O
active: BAP1 -3.58
inactive: ALG13 0.35 | ATXN3 -0.464 | EIF3F -0.166 | EIF3H 0.319 | FAM105A -0.33 | OTUB1 0.0722 | OTUD4 -0.313 | OTUD5 -0.621
